From PubChem BioAssay (NCI)
This is part of a sample that, as a whole, favours compounds with a hit. Of some 83,000 tested, about 20% had one in any assay.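 Growth was measured after 48 h exposure to one concentration of compound in 96-well plates. Values under 10 count as active.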 Calls of active or inactive are those of the source.

Assays:
Experiment in all cases: NCI-60 one-dose screen, 48 h (100 = growth as untreated, 0 = no growth, -100 = all killed)
Details in all cases: 10 µM
RPMI-8226 leukemia = system: RPMI-8226 leukemia
OVCAR-8 ovarian = system: OVCAR-8 ovarian
OVCAR-4 ovarian = system: OVCAR-4 ovarian
SK-OV-3 ovarian = system: SK-OV-3 ovarian
OVCAR-3 ovarian = system: OVCAR-3 ovarian
HS 578T breast = system: HS 578T breast
NCI/ADR-RES ovarian = system: NCI/ADR-RES ovarian
T-47D breast = system: T-47D breast
BT-549 breast = system: BT-549 breast
MDA-MB-435 melanoma = system: MDA-MB-435 melanoma
SW-620 colon = system: SW-620 colon
MCF7 breast = system: MCF7 breast
HCT-116 colon = system: HCT-116 colon
HCC-2998 colon = system: HCC-2998 colon
KM12 colon = system: KM12 colon
MDA-MB-468 breast = system: MDA-MB-468 breast
OVCAR-5 ovarian = system: OVCAR-5 ovarian
IGROV1 ovarian = system: IGROV1 ovarian

Measured: growth

COC[C@@H](CC(C)C)N=C1NC(=O)/C(=C/c2ccc3ncsc3c2)N1
active: RPMI-8226 leukemia 4.92% | SK-OV-3 ovarian -0.203% | OVCAR-3 ovarian -38.4% | NCI/ADR-RES ovarian 9.71% | T-47D breast -7.77% | BT-549 breast -10.9% | SW-620 colon 5.92% | MCF7 breast -17.7% | MDA-MB-468 breast -17.8%
inactive: OVCAR-8 ovarian 13.7% | OVCAR-4 ovarian 40.4% | HS 578T breast 11.6% | MDA-MB-435 melanoma 12.7% | HCT-116 colon 19.2% | HCC-2998 colon 15.5% | KM12 colon 21%

O=C1Nc2ccc(Cl)cc2/C1=C/c1cccc(OCc2ccccc2)c1
inactive: OVCAR-8 ovarian 14.6% | OVCAR-5 ovarian 69.2% | OVCAR-4 ovarian 33.5% | IGROV1 ovarian 36.7% | T-47D breast 12.5% | BT-549 breast 41.9% | MDA-MB-435 melanoma 35.4% | SW-620 colon 45.4% | HCT-116 colon 17% | HCC-2998 colon 50.6% | KM12 colon 38.9%
active: RPMI-8226 leukemia -28.1% | OVCAR-3 ovarian 8.28% | HS 578T breast 6.44% | MCF7 breast 9.65% | MDA-MB-468 breast -10.2%

COc1cc(Cn2c(C(F)(F)F)cc3c(Cl)ncnc32)ccn1
inactive: SK-OV-3 ovarian 75.4% | HS 578T breast 11.2% | NCI/ADR-RES ovarian 67.7% | T-47D breast 66.5% | KM12 colon 30.8%
active: RPMI-8226 leukemia 6.17% | OVCAR-8 ovarian -16% | OVCAR-4 ovarian -58.4% | IGROV1 ovarian -90.6% | OVCAR-3 ovarian -52.4% | BT-549 breast -15.9% | MDA-MB-435 melanoma -0.488% | SW-620 colon 4.9% | MCF7 breast 7.67% | HCT-116 colon -23.4% | HCC-2998 colon -95.6% | MDA-MB-468 breast -80.9%

COC[C@@H](CC(C)C)N=C1NC(=O)/C(=C/c2ccc3ncoc3c2)N1
inactive: OVCAR-8 ovarian 12.4% | OVCAR-4 ovarian 53.7% | HS 578T breast 25.9% | NCI/ADR-RES ovarian 20.3% | MDA-MB-435 melanoma 17.3% | HCT-116 colon 22.8% | HCC-2998 colon 36.7% | KM12 colon 16.4%
active: RPMI-8226 leukemia 0.955% | SK-OV-3 ovarian -40.8% | IGROV1 ovarian 7.9% | OVCAR-3 ovarian -26.3% | T-47D breast -4.84% | BT-549 breast 2.39% | SW-620 colon 0.318% | MCF7 breast 1.91% | MDA-MB-468 breast -31.1%

COc1ccc([C@H]2C(C(=O)c3ccc(Cl)cc3)C3(N[C@@H]2c2ccccc2)C(=O)Nc2ccc(Cl)cc23)cc1 (stereo not given in full)
inactive: OVCAR-8 ovarian 15.3% | OVCAR-4 ovarian 20.4% | SK-OV-3 ovarian 17.3%
active: RPMI-8226 leukemia -11% | IGROV1 ovarian -1.76% | OVCAR-3 ovarian -10.8% | HS 578T breast -10.1% | NCI/ADR-RES ovarian -47.1% | T-47D breast 9.93% | BT-549 breast 7.71% | MDA-MB-435 melanoma -57.5% | SW-620 colon 4.15% | MCF7 breast -4.24% | HCT-116 colon 2.1% | HCC-2998 colon -59.3% | KM12 colon -23.4% | MDA-MB-468 breast -3.62%

CCCCCCCCCCCCCCCCCCCC(=O)NCCc1c[nH]c2ccc(OC(=O)CCCC(=O)OCCOOCCOOCCOOCCOOCCOOCCOOCCOOCCOOCCOOCCOOCCOOCCOC)cc12
inactive: T-47D breast 22.4% | MDA-MB-435 melanoma 82.7% | SW-620 colon 83% | MCF7 breast 24.3% | HCT-116 colon 32.7% | HCC-2998 colon 87.8% | KM12 colon 35.7% | MDA-MB-468 breast 85.6%
active: BT-549 breast -20.2%

CCN1CCN(c2ccc(NC(=O)Nc3ccc(-c4cc(C(=O)NC(C)C)c5ncccc5n4)cc3)cc2C(F)(F)F)CC1
active: RPMI-8226 leukemia -43.3% | OVCAR-8 ovarian -83.3% | OVCAR-5 ovarian -83.2% | OVCAR-4 ovarian -83.2% | IGROV1 ovarian -86% | OVCAR-3 ovarian -60.1% | HS 578T breast -37.7% | NCI/ADR-RES ovarian -66.9% | T-47D breast -66.5% | BT-549 breast -82.1% | MDA-MB-435 melanoma -92.9% | SW-620 colon -69.8% | MCF7 breast -89.9% | HCT-116 colon -94% | HCC-2998 colon -98.2% | KM12 colon -83.7% | MDA-MB-468 breast -91.1%

O=C(Nc1ccc(F)c(Cl)c1)c1cc(-c2ccc(F)cc2F)ccc1O
active: RPMI-8226 leukemia -28.6% | OVCAR-8 ovarian 6.82% | OVCAR-5 ovarian 0.459% | OVCAR-3 ovarian 9.88% | HS 578T breast -3% | NCI/ADR-RES ovarian -15.1% | T-47D breast -6.69% | BT-549 breast -37.6% | MDA-MB-435 melanoma 0.745% | SW-620 colon 6.07% | MCF7 breast -16.1% | HCT-116 colon 9.19% | HCC-2998 colon 4.97% | KM12 colon -16% | MDA-MB-468 breast -44.4%
inactive: OVCAR-4 ovarian 12.9% | IGROV1 ovarian 16.4%

Cc1ccc(NCC(=O)Nn2c(COc3ccccc3)nc3ccccc3c2=O)cc1
inactive: RPMI-8226 leukemia 85.9% | OVCAR-8 ovarian 60.1% | OVCAR-4 ovarian 25.4% | SK-OV-3 ovarian 52.8% | IGROV1 ovarian 82.4% | OVCAR-3 ovarian 75.4% | HS 578T breast 66.1% | NCI/ADR-RES ovarian 72.6% | T-47D breast 82.6% | BT-549 breast 97.6% | MDA-MB-435 melanoma 92.6% | SW-620 colon 95.1% | MCF7 breast 82% | HCT-116 colon 85.1% | HCC-2998 colon 95.7% | KM12 colon 100% | MDA-MB-468 breast 80.1%

CN1CCN(c2ccc(C(=O)/C=C/c3cc(Br)ccc3F)cc2)CC1
active: RPMI-8226 leukemia -24.7% | MDA-MB-435 melanoma 1.57% | SW-620 colon -25.7% | MCF7 breast 2.37% | HCT-116 colon 1.2% | HCC-2998 colon -63.2% | KM12 colon 8.8% | MDA-MB-468 breast -13.3%
inactive: OVCAR-8 ovarian 64.2% | OVCAR-4 ovarian 59.6% | SK-OV-3 ovarian 44.4% | IGROV1 ovarian 33.1% | OVCAR-3 ovarian 33.8% | HS 578T breast 95.1% | NCI/ADR-RES ovarian 35.3% | T-47D breast 59.8% | BT-549 breast 59.3%
